The record followed here is ChEMBL document CHEMBL4513216, “Probing the Open Global Health Chemical Diversity Library for Multistage-Active Starting Points for Next-Generation Antimalarials” (ACS Infect Dis, 2020).

SMILES strings stand for the structures. About 8,600 (12%) of roughly 69,000 compounds showed an effect of 50% or more. The sample holds strong results, similar compounds and a random draw of the others, so the mix is not that of the screen.

The subject of this assay is Plasmodium berghei. In words: Screen against P. berghei liver stage (PbLuc), transformed with Luciferase, at 10uM. The assay is classed as functional, HepG2. To be noted: tested at 10 uM.
For the compound `O=C(Cn1ccnc1)N(CCO)CCSc1ccc(Cl)cc1`, the INHIBITION was determined as 9.41%.
Turning to `CC(C)CC(=O)N1CC(=O)N(CCc2ccccc2)CC(O)C1` (centres undefined), the INHIBITION was found to be 0.284%.
In the case of `CC(=O)N1CCCC(c2cnc(-c3c(C)nn(C)c3C)cn2)C1` (centres undefined), the INHIBITION is given as 47.8%.
The value for `O=C(CCN1CCOCC1)NC1CCCN(CC2CCCCC2)C1` (centres undefined) was 1.37%.
Take `COc1ccc2nnc(CCCC(=O)NCc3ccccc3)n2n1`: the INHIBITION is reported as 44.4%.
On to `CS(=O)(=O)c1ccc(C(=O)N2CCCC(n3cccn3)C2)cc1` (centres undefined), for which the INHIBITION was 18.8%.
For the compound `COc1cccc(C(=O)N2C[C@@H](CN(C)CCO)[C@@H](CO)C2)c1C`, the INHIBITION is 20.6%.
As to `Cc1ccc(CN2CC[C@@H]3OCCN(S(C)(=O)=O)[C@H]3CC2)s1`, the INHIBITION is 34.5%.
`CCS(=O)(=O)N(C)CCCNCc1c(C)nn(C)c1N(C)C`: the INHIBITION is on record as 19.15%.
As for `Cc1cccc(-c2noc(Cn3nc(C(N)=O)ccc3=O)n2)c1`, the INHIBITION amounted to 56%.
Consider `COCC(=O)NCc1cc(=O)n2c(n1)CN(Cc1cccs1)CCC2`, for which the INHIBITION was found to be 25.8%.
For the compound `CC(=O)NCCNC(=O)c1ccc(C)c(-n2cccc2)c1`, the INHIBITION was 10.7%.
Take `Cc1ccccc1N1CC(C)N(C(=O)CCn2cccn2)CC1=O` (centres undefined): the INHIBITION was found to be 64.5%.
Consider `Cc1cc(C)c(CNC(=O)N2CCCC2c2ccccn2)c(=O)[nH]1` (centres undefined), for which the INHIBITION came to -14.7%.
The value for `CC(C)CO[C@@H]1CC[C@H]2[C@H]1OCCN2S(=O)(=O)C1CC1` was 28.3%; that for `O=C(NC1CC1)c1nc(Cn2c(C(F)F)nc3ccccc32)no1` was 54.8%.
On to `CSc1nsc(NC(=O)c2cc(C3CC3)nn2C)n1`, for which the INHIBITION is given as -64.85%.
Take `COc1ccc(NC(=O)CCN2CC=C(c3cnn(C)c3)CC2)cc1Cl`: the INHIBITION is given as -37.2%.
For `Cc1ccc(C(=O)N(C)S(C)(=O)=O)cc1Cl`, the INHIBITION is reported as 61.9%.
The value for `Cc1nc2n(n1)CC(Nc1nc(C(F)(F)F)nc3ccccc13)CC2` (centres undefined) was -59.3%.
Consider `COc1cccc([C@@]2(O)CC[C@@H]3CN(C(=O)c4cn(C)nc4C)C[C@@H]32)c1`, for which the INHIBITION is -1.95%.
Consider `CCN1C(=O)[C@H]2CN(CC(C)C)C[C@H]2C12CCN(S(C)(=O)=O)CC2`, for which the INHIBITION is 20.1%.
Turning to `CC(=O)NCCNC(=O)NCC1Cc2ccccc2O1` (centres undefined), the INHIBITION was 1.56%.
For `CCc1nc(C)c(C(=O)NCCN2CCN(C(C)=O)CC2)s1`, the INHIBITION was 22.3%.
The value for `O=C(Nc1cnccn1)[C@H]1COC[C@H]2CN(c3ncc(F)cn3)C[C@H]21` was 67.4%; that for `O=C(c1ccsc1)N1CC[C@H]2C[C@@H](c3nnc(C4CC4)o3)O[C@@H]2C1` was -1.64%.
Take `CSc1ccc(CN(CCO)Cc2nccn2C)cc1`: the INHIBITION is on record as 43.9%.
The value for `CN(C)S(=O)(=O)CCCN1CCc2c(ncn2C2CC2)C1` was 33.7%; that for `CCS(=O)(=O)CC(=O)NC1CCc2nccn2C1` (centres undefined) was 36.3%.
Regarding `CC(CC#N)NC(=O)c1cc(Br)c2c(c1)OCCO2` (centres undefined), the INHIBITION is listed as 12.7%.
On to `Cn1ncc(NCc2cccc(F)c2)c(Cl)c1=O`, for which the INHIBITION amounted to -5.25%.
As to `COCC(NC(=O)c1cccnc1)c1cccc(C(F)(F)F)c1` (centres undefined), the INHIBITION stood at 7.44%.
`CC(C)C[C@H](NCc1cc(O)c2cccc(F)c2n1)C(N)=O`: the INHIBITION was 3.03%.
The value for `CC(C)OCCN1CCC(Nc2ccc(C#N)cc2F)CC1` was 27.2%.
For `CN(C)C(=O)N1CCC[C@]2(C(=O)N(C)C)CN(c3ccccn3)C[C@@H]2C1`, the INHIBITION is recorded as -2.35%.
On to `Cc1cc(NC(=O)Cn2ncc(SCC(N)=O)c(Cl)c2=O)ccc1Br`, for which the INHIBITION is 49.7%.
Consider `CC(C)Cc1noc(CN2CCN(c3nccs3)CC2)n1`, for which the INHIBITION was -22.6%.
As to `Cc1ccc(CC(=O)N2CCc3nnc(N(C)C)cc3C2)s1`, the INHIBITION was 12.85%.
As for `COc1ccc(C(C)Nc2cnn(C)c(=O)c2Cl)cc1OC` (centres undefined), the INHIBITION is on record as 68.9%.
The value for `COCCCN(CCOC)C(=O)Nc1ccc(C)cc1C` was 7.9%; that for `COc1ccccc1-c1cc(C(=O)N(C)C)c2cnn(C)c2n1` was -8.9%; that for `Cc1cccc(CN2CCC3(CCN(c4ncccn4)CC3)C2=O)c1` was 42%.
For the compound `Cc1nccnc1CCC1COCCN1C(=O)CCc1c(C)noc1C` (centres undefined), the INHIBITION was determined as 9.05%.
As for `N#Cc1ccccc1OCCN1CCCC1Cn1cncn1` (centres undefined), the INHIBITION amounted to 48.1%.
The value for `CN(CCS(=O)(=O)c1cc(Cl)ccc1Cl)CC(=O)Nc1ccc(F)cc1` was -8.22%; that for `COCCN1CC(C(=O)Nc2ccc3c(c2)CCC(=O)N3C)CC1=O` (centres undefined) was -22.6%; that for `CC(C)(C)n1cc(NC(=O)C2CN(Cc3ccccc3)CCO2)cn1` (centres undefined) was -43.3%.
Regarding `O=C(NCCNc1cc(N2CCCC2)cnn1)Nc1ccccc1F`, the INHIBITION stood at 53.8%.
`CC(=O)NCC(=O)N1Cc2cc(-c3cc[nH]n3)ccc2C1c1cnco1` (centres undefined): the INHIBITION is recorded as 71.8%.
With `COC(=O)[C@H]1C[C@@H](O)CCN1S(=O)(=O)c1ccc(F)cc1F`, the INHIBITION is reported as 34.2%.
Regarding `CN(Cc1nc2ccsc2c(=O)[nH]1)C[C@@H]1CCCN2CCCC[C@H]12`, the INHIBITION was determined as 68.4%.
In the case of `CNC(=O)COC1COC2(CCN(c3ccc(C#N)cc3)CC2)C1` (centres undefined), the INHIBITION is listed as 64.9%.
The value for `CN(CCCc1ccccc1)C(=O)CCc1nc(-c2nnc[nH]2)no1` was 22%.
Take `CN(CCc1ccccc1)c1cnn(CC(=O)N2CCSCC2)c(=O)c1`: the INHIBITION turned out to be 38.5%.
